# Inconclusive results are not listed. A call without a number means that no potency is given here. The source made the active and inactive calls. The call rests on the fitted dose curve; in most records, active means well fitted curve in the direction sought with a large enough effect; inconclusive means small, poorly fitted or top-dose-only effect, or another doubt; inactive means no such curve, though single readings can be large; an effect the other way counts as inactive or inconclusive.
# Assays:
# [1] = qHTS of pediatric cancer cell lines to identify multiple opportunities for drug repurposing: Confirmatory screen for TC32 cells (AID 1347118);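 further: cells exposed to compound for 48 h before the read; nearly all actives have a fitted effect of over 65% in size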; further: potency means the concentration at half of the fitted maximal effect
# How it was run: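 TC32 cells, 500-1,000/well in growth medium, compound-treated 48 h at 37 °C; viability from CellTiter-Glo luminescence. Primary screen: MIPE 11-point (0.78 nM–46 µM final), NPC 8-point (0.59 nM–46 µM final); confirmatory at 11-point dilutions.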
# [2] = qHTS of pediatric cancer cell lines to identify multiple opportunities for drug repurposing: Confirmatory screen for control Hh wild type fibroblast cells (AID 1347121); further: nearly all actives have a fitted effect of over 70% in size
# How it was run: (§1)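 Cells (500-1,000/well) rested 5 h, then received compounds for 48 h; metabolically active cells were measured by CellTiter-Glo luminescence. Final concentrations spanned up to 46 µM (MIPE, 11-point) or 0.59 nM-46 µM (NPC, 8-point) in primary screens, 11-point in follow-ups.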
# [3] = qHTS of pediatric cancer cell lines to identify multiple opportunities for drug repurposing: Confirmatory screen for U-2 OS cells (AID 1347122); further: nearly all actives have a fitted effect of over 65% in size; further: potency means the concentration at half of the fitted maximal effect
# How it was run: as §1
# [4] = qHTS of pediatric cancer cell lines to identify multiple opportunities for drug repurposing: Confirmatory screen for Rh41 cells (AID 1347123);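 further: 48 h compound exposure; nearly all actives have a fitted effect of over 60% in size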; further: potency means the concentration at half of the fitted maximal effect
# How it was run: as §1
# [5] = qHTS of pediatric cancer cell lines to identify multiple opportunities for drug repurposing: Confirmatory screen for RD cells (AID 1347124);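 further: cells exposed to compound for 48 h before viability readout; nearly all actives have a fitted effect of over 65% in size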; further: potency means the concentration at half of the fitted maximal effect
# How it was run: as §1
# [6] = qHTS of pediatric cancer cell lines to identify multiple opportunities for drug repurposing: Confirmatory screen for Saos-2 cells (AID 1347127); further: nearly all actives have a fitted effect of over 60% in size; further: potency means the concentration at half of the fitted maximal effect
# How it was run: as §1
# [7] = qHTS of pediatric cancer cell lines to identify multiple opportunities for drug repurposing: Confirmatory screen for SK-N-SH cells (AID 1347129);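 further: cells exposed to compound for 48 h before viability read; nearly all actives have a fitted effect of over 60% in size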
# How it was run: as §1
# [8] = system: Zika virus NS2B-NS3 protease; experiment: Primary screen GU AMC qHTS for Zika virus inhibitors (AID 1347154); further: nearly all actives have a fitted effect of over 70% in size
# How it was run: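 Fluorogenic AMC-substrate cleavage by noncovalent NS2B-NS3 protease complex (25 nM, pH 8.0 Tris buffer with Tween 20) followed for 15 minutes at room temperature (~20% conversion). Percent inhibition from ex340/em450 signal change, fitted by 4-parameter Hill equation.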
# [9] = qHTS of pediatric cancer cell lines to identify multiple opportunities for drug repurposing: Confirmatory screen for MG 63 (6-TG R) cells (AID 1347119); further: nearly all actives have a fitted effect of over 55% in size; further: potency means the concentration at half of the fitted maximal effect
# How it was run: as §1
# [10] = qHTS of pediatric cancer cell lines to identify multiple opportunities for drug repurposing: Confirmatory screen for Rh18 cells (AID 1347125); further: nearly all actives have a fitted effect of over 55% in size; further: potency means the concentration at half of the fitted maximal effect
# How it was run: as §1
# [11] = qHTS of pediatric cancer cell lines to identify multiple opportunities for drug repurposing: Confirmatory screen for Rh30 cells (AID 1347126); further: nearly all actives have a fitted effect of over 55% in size; further: potency means the concentration at half of the fitted maximal effect
# How it was run: as §1
# [12] = qHTS of pediatric cancer cell lines to identify multiple opportunities for drug repurposing: Confirmatory screen for OHS-50 cells (AID 1347128);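 further: compound exposure lasted 48 h at 37 degrees C; nearly all actives have a fitted effect of over 55% in size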; further: potency means the concentration at half of the fitted maximal effect
# How it was run: as §1
# [13] = biological target: N-terminal Xaa-Pro-Lys N-methyltransferase 1 (Homo sapiens) (UniProt Q9BV86); experiment: qHTS Assay for Inhibitors of N-terminal methyltransferase 1 (NTMT1): LOPAC validation of the NTMT1 SAHH-coupled ThioGlo3 Assay (AID 1347143);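 further: SAH from peptide methylation measured as thiol fluorescence via SAHH coupling and ThioGlo3; nearly all actives have a fitted effect of over 70% in size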; further: potency means the concentration at half of the fitted maximal effect
# How it was run: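 Inhibition of NTMT1 methylation of peptide SPKRIA is followed by converting SAH with SAHH and labelling the released thiol with ThioGlo3. Plates are read at 340/450nm before and 30 min after reagent addition, both at room temperature.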
# [14] = system: Zika virus NS2B-NS3 protease (unlinked); experiment: Optimization of GU AMC qHTS for Zika virus inhibitors: Unlinked NS2B-NS3 protease assay (AID 1347151); further: series mostly up to about 52 µM; nearly all actives have a fitted effect of over 80% in size
# How it was run: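 Unlinked protease (25 nM final); buffer 10 mM Tris-HCl pH 8.0 + 0.01% Tween 20; AMC substrate; 15 min RT, dark; Δfluorescence normalized to no-inhibitor/no-enzyme controls; 4-parameter Hill fit.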
# Chain of N-terminal Xaa-Pro-Lys N-methyltransferase 1 (Homo sapiens) (Q9BV86 whole entry, looked up): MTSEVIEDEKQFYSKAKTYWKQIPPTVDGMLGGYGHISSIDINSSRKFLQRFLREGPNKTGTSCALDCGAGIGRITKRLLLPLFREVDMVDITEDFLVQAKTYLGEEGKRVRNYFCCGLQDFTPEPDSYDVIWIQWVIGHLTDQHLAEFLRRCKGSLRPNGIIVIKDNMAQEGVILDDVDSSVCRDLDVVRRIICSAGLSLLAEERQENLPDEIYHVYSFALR
SMILES,Potency [1],Potency [2],Potency [3],Potency [4],Potency [5],Potency [6],Potency [7],Potency [8],Potency [9],Potency [10],Potency [11],Potency [12],Potency [13],Potency [14]
Cc1c(C(=O)NN2CCCCC2)nn(-c2ccc(Cl)cc2Cl)c1-c1ccc(Cl)cc1,23.3 µM (active),inactive,16.5 µM (active),18.5 µM (active),inactive,20.8 µM (active),inactive,inactive,,,,,,
O=C1c2c(O)cc(O)cc2OC(c2ccc(O)c(O)c2)C1O (stereo not drawn),inactive,inactive,inactive,inactive,inactive,inactive,inactive,,inactive,inactive,inactive,inactive,25.1 µM (active),inactive
CCCCc1ccc2nc(NC(=O)OC)[nH]c2c1,0.293 µM (active),,0.329 µM (active),0.131 µM (active),0.369 µM (active),0.233 µM (active),,inactive,0.185 µM (active),8.27 µM (active),9.27 µM (active),0.329 µM (active),,
CC1(C)C(=O)N(CCN2CCC(C(=O)c3ccc(F)cc3)CC2)c2ccccc21,7.37 µM (active),inactive,,,inactive,inactive,,inactive,inactive,inactive,inactive,,inactive,inactive
O=Nc1c(-c2c(O)[nH]c3cc(Br)ccc23)[nH]c2ccccc12,,,,,,,,,,,,,14.1 µM (active),
CS(=O)(=O)OCCCCOS(C)(=O)=O,,inactive,inactive,inactive,inactive,,inactive,inactive,inactive,inactive,inactive,inactive,,
CCOc1cc(CC(=O)N[C@@H](CC(C)C)c2ccccc2N2CCCCC2)ccc1C(=O)O,inactive,inactive,inactive,inactive,inactive,inactive,inactive,inactive,,inactive,inactive,inactive,,

# Reference: PubChem BioAssay (NCATS)
